In PubChem BioAssay AID651871 (Sanford-Burnham Center for Chemical Genomics, 2012):
Values joined by “and” are separate entries in the source; they are usually repeats but may differ in a detail not shown here. Equal entries are not always repeated.

test system: H9c2; assay: cardiomyocyte survival under oxidative or metabolic stress – cell-based, panel, H9c2 and HL-1, ATP luminescence, set 2, SAR follow-up (AID 651871); conditions: H9c2/HL-1 cardiomyocytes, H2O2 oxidative stress; with H2O2, run 3, at 79 µM (top of the series);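 further: cells exposed to stressor for 2 h before ATP readout; reference of the scale not given here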

**Q.** `COc1ccc2c(c1OC)C(=O)N1c3ccccc3C(=O)N(Cc3cccc(Cl)c3Cl)C21` (centres undefined) was tested. Which activity (protection/inhibition) did it give?
**A.** Its activity (protection/inhibition) is 77.5% and 104% and 43.3%.

**Q.** Which activity (protection/inhibition) does the source give for `COc1ccc2nc(-c3cc(OC)c(OC)c(OC)c3)cc(C(=O)NCC(=O)Nc3ccc(C(C)=O)cc3)c2c1` here?
**A.** Its activity (protection/inhibition) is 91.8% and 76.1%.

**Q.** With `CCOC(=O)c1cccc(NC(=O)CNC(=O)c2cc(-c3cc(OC)c(OC)c(OC)c3)nc3ccccc23)c1` as the molecule, how does the activity (protection/inhibition) read?
**A.** The activity (protection/inhibition) was 99%.

**Q.** `COc1cc(-c2cc(C(=O)Nc3cccc(C(=O)NCc4ccccc4)c3)c3ccccc3n2)cc(OC)c1OC` was tested. Which activity (protection/inhibition) did it give?
**A.** The activity (protection/inhibition) was 95.7%.
